Screening results as filed in PubChem BioAssay.
In the library only some 5.5% were active in any assay of this set; here they are far more common.
Sfp inh: inhibitors of Bacillus subtilis Sfp phosphopantetheinyl transferase; hit rate 3.5% among 310,000; Biochemical Sfp PPTase activity, qHTS; AID 1490; Potency, µM, for inactives: largest response in the series, negative = inhibition, usual class: inhibitors;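 further: the enzyme is Sfp with the accession as filed and its product quenches rhodamine fluorescence; potency means the concentration at half of the fitted maximal effect; 0% = enzyme reaction without inhibitor and -100% = no enzyme wells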
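Fluorescence-quenching assay: 15 nM Sfp-PPTase preincubated 15 min at room temperature with compound, then 5 uM rhodamine-CoA and 12.5 uM BHQ-2-labelled YbbR peptide added. Fluorescence (ex 525/em 598 nm) read at start and after 30 min; difference gives rate.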
Giardia killer: Giardia lamblia killing | activity change, % at 7.66 µM, hits read low | hit rate 0.15% among 340,000 | Giardia lamblia trophozoite viability; in the data active means activity change below about -80%; inconclusive means between about -30% and that limit;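 further: parasites exposed to compound for two days anaerobically before the ATP read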
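Trophozoite viability was measured as ATP-dependent luminescence, read 15-30 min after reagent addition. Before that, parasites at 100 cells/well were exposed to compounds for 48 h, anaerobically, at 37 deg C.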
ELG1 repair inh: blocks ELG1-dependent DNA repair in HEK293T cells | HEK293T ELG1-luciferase reporter, luminescence, 16 h; DNA damage induced by 5-fluorouridine | Potency, µM (highest dose often 46.1 µM), for the others: at the top dose activity change, negative = inhibition, actives largely listed as inhibitors | hit rate 2.3% among 330,000 | AID 504467; further: potency means the concentration at half of the fitted maximal effect; nearly all actives have a fitted effect of over 55% in size
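Reporter activity after DNA damage by 5-fluorouridine is monitored. Compound-treated cells incubate 16 hr at 37 °C, then ONE-Glo is added for 30 min before luminescence reading.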
Coupling enz: inhibits coupling enzyme system, counter-screen for aldolase hits; coupling enzyme system counterscreen, AmpLite Red fluorescence; activity change, negative = inhibition, % at 58.2 µM, hits read low; hit rate 0.67% among 290,000; in the data active means activity change below about -30%
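Fluorescence at 525 nm excitation and 598 nm emission measured inhibition of the coupled detection system without aldolase. Compounds (at 57.5 uM final) were preincubated 10 min at room temperature with coupling enzyme reagent before a 20 min substrate/AmpLite Red step.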
* hit, by the source's call; ? = inconclusive; nt = no result given; ! = a repeat was not active. Unless noted, the call rests on the fitted dose curve; in most records, active means well fitted curve in the direction sought with a large enough effect; inconclusive means small, poorly fitted or top-dose-only effect, or another doubt; inactive means no such curve, though single readings can be large; an effect the other way counts as inactive or inconclusive. Unless noted, on the % scale 0 is the no-effect control and ±100 the full control effect.

SMILES | Sfp inh | Giardia killer | ELG1 repair inh | Coupling enz
COc1ccc(C(=O)N/C(=C\c2cc(OC)c(OC)cc2[N+](=O)[O-])C(=O)NCCO)cc1 | 70.8µM* | -28.0 | -7.3% | -4.5
Cc1ccc(C(=O)CN(CCCC(N)=O)S(=O)(=O)c2ccc([N+](=O)[O-])cc2)cc1 | nt | 6.3 | 2.4% | nt
CC1(C)CC(=O)C(C(C2=C(O)CC(C)(C)CC2=O)c2cccs2)C(=O)C1 (stereo not given) | 22.4µM* | -19.2 | 14.2% | 0.5
CCOc1cccc(NC(=O)CSc2sc3c(O)cc(=O)[nH]c3c2C#N)c1 | 35.5µM* | -19.1 | -5.8% | -0.1
CC(=O)Nc1ccc(NC(=O)c2ccc(C)c(S(=O)(=O)Nc3cccc(C)c3)c2)cc1 | 19.6% | 2.0 | 20.6µM* | -4.8
O=C(OCn1ncc(Br)c(Br)c1=O)c1c(F)cccc1F | -11.3% | nt | 9.2µM* | -0.1
CC(C)OC(=O)CSc1nnc(-c2ccc(C(C)(C)C)cc2)n1N | 15.8µM* | -7.9 | ? | -21.4
Nc1nc(=S)c2ncn(C3CCCCC3)c2[nH]1 | nt | -11.5 | nt | nt
NNC(=O)c1oc2nc(-c3ccco3)cc(-c3ccco3)c2c1N | -8.0% | -23.3 | ? | -2.1
CCS(=O)(=O)n1nc(-c2ccco2)nc1SC | 35.5µM* | 6.4 | nt | -75.9*
Cc1ccc(S(=O)(=O)N2CCOCC2)cc1NC(=O)CN1CCN(c2ccc(O)cc2)CC1 | 39.8µM* | 12.0 | -15.1% | -10.5
O=C(CCCOc1ccccc1)Nc1ccc(Cl)c(S(=O)(=O)N2CCOCC2)c1 | nt | 11.4 | 13µM* | nt
CC(C)n1c(-c2cccnc2)nc2cnccc21 | 10.0% | 10.8 | 13µM* | -1.0
C/C(=N\Nc1ccc2nncn2n1)c1ccccn1 | 3.9% | 2.0 | 1.16µM* | 1.2
Cc1ccccc1/C=C/c1nc2ccccc2c(=O)n1Cc1ccccc1 | -14.7% | 0.2 | ? | -0.4
CCOC(=O)C(=CNc1ccccc1Cl)C(=O)OCC | 8.6% | 23.2 | -8.9% | 0.5
C/C=C\C=C\C(=O)N1CC2(CC(c3cccc(NC(=O)COc4ccc(Cl)cc4)c3)=NO2)C[C@H]1C(N)=O (stereo not given in full) | 28.2µM* | 8.9 | ? | -0.1
COCCNC(=O)CN(C(=O)CCC(=O)Nc1ccccn1)c1cc(C)ccc1C | 15.9% | -6.9 | -0.2% | 2.6
O=c1[nH]c(C2CCN(S(=O)(=O)c3ccc(S(=O)(=O)NC4CC4)cc3)CC2)nc2c1nnn2Cc1cccc(F)c1 | -9.1% | 27.3 | 13µM* | -0.4
O=C(O)/C=C/c1cn(-c2ccccc2)nc1-c1ccc2c(c1)OCCO2 | 7.2% | 7.0 | ? | 0.8
CCN1C[C@@H]2[C@@H]3C(=O)N(Cc4ccccc4)C(=O)[C@@H]3[C@](C)(C1=O)N2C(=O)c1ccc(C(F)(F)F)cc1 | nt | 23.0 | nt | nt
FC(F)(F)c1cc(-c2ccco2)nc(NCc2ccccc2)n1 | 20µM* | 4.3 | 7.4% | -0.3
COc1cccc(C(=O)NC2CC3CCCC(C2)N3CC(=O)Nc2ccccc2C(F)(F)F)c1 (stereo not given) | 13.1% | 23.9 | ? | -0.1
COc1cc(NC(=O)c2cnc(N)o2)cc(C(=O)Nc2cccc(C(F)(F)F)c2)c1 | 7.6% | 8.1 | 14.6µM* | 0.3
Cc1nc(SCC(=O)Nc2ccc(S(=O)(=O)N3CCOCC3)cc2)c2c(C)c(C)sc2n1 | nt | -8.8 | 16.4µM* | nt
SMILES | Sfp inh | Giardia killer | ELG1 repair inh | Coupling enz
S=c1[nH]nc(-c2ccc(Cl)cc2Cl)n1-c1ccc2c(c1)OCCO2 | 44.7µM* | 1.6 | 6.4% | 4.5
CC1CN(C(c2ccco2)c2sc3ncnn3c2O)CC(C)O1 (stereo not given) | 39.8µM* | 15.1 | 7.1% | -4.0
CC(c1ccccc1)N1CCn2c(nc3cc(NC(=O)c4cccs4)ccc32)C1 (stereo not given) | 4.8% | -6.9 | ? | -2.9
CCN(CC)S(=O)(=O)c1cc(NC(=O)Cc2n[nH]c(=O)c3ccccc23)ccc1C | 20.4% | 4.4 | 20.6µM* | 1.1
C[C@H](N)CCP(=O)(O)O | 1.7% | nt | nt | nt
COc1ccc(Nc2nc(N)c([N+](=O)[O-])c(N3CCOCC3)n2)cc1 | -0.6% | 11.7 | 0.0% | 0.3
CS(=O)(=O)c1nc(-c2ccc(Br)cc2)cc(-c2ccccc2)c1C#N | 2.6% | -7.1 | 16.4µM* | 0.2
O=C(NCCN1CCN(C(=O)c2ccc(F)cc2)CC1)c1ccc(F)cc1 | -3.9% | -6.2 | 2.1% | 0.1
COc1ccc(C2c3ccc(O)cc3Oc3ncn(Cc4ccco4)c(=N)c32)cc1OC (stereo not given) | 1.4% | 3.1 | 0.0% | 0.1
[O-][N+]1=c2ccc(Nc3ccccc3)cc2=NC12CCCCC2 | -20.6% | -3.9 | ? | -49.5*
CCCCOC(=O)c1ccc(NC(=S)NC(=O)c2c(Cl)cnn2CC)cc1 | 44.7µM* | 3.8 | 3.5% | 4.4
C/C(Cn1cnc([N+](=O)[O-])n1)=N\NC(=O)c1cccc(F)c1 | 10.0% | 5.7 | ? | -5.1
Cc1ccc(C(=O)N2CCCC(CCC(=O)N3CCN(c4ccccn4)CC3)C2)cc1C (stereo not given) | -4.7% | -4.8 | 11.6µM* | nt
COc1ccccc1NC(=O)N1CCCC(CNC(=O)c2ccccc2Cl)C1 (stereo not given) | 3.9% | -10.0 | -4.6% | nt
CCOC(=O)c1c(C)[nH]c(C)c1S(=O)(=O)N1CCN(c2ccc([N+](=O)[O-])cc2)CC1 | 0.5% | ? | ? | 4.9
Cc1ccc(S(=O)(=O)N2CCN(C(=O)CN3CCc4ccccc4C3)CC2)cc1 | 44.7µM* | 11.4 | ? | -4.1
CCCCN(C)C(=O)C1CCCN(S(=O)(=O)c2ccc3c(c2)oc(=O)n3C)C1 (stereo not given) | 7.6% | 11.0 | 11.8% | 1.9
CC(C)(C)OC(=O)[C@H](Cc1ccccc1)NC(=O)c1nc[nH]c1C(=O)N1CCc2ccccc2C1 | 15.2% | 13.2 | -22.2% | -1.2
COc1cccc(NC(=O)CSc2nnc(-c3ccco3)c(-c3ccco3)n2)c1 | 10µM* | 4.0 | -5.0% | -5.4
CCC1(c2ccccc2)NC(=S)N(c2ccc(C)c(C)c2)N1 (stereo not given) | 8.91µM* | -2.8 | ? | 5.7
CC(C)NC[C@H](O)c1ccc(O)c(O)c1 | 3.98µM*! | -24.2 | 22.8% | -65.5*!
CC(C)OCCCNC(=O)c1c(N)n(/N=C/c2cccs2)c2nc3ccccc3nc12 | -2.8% | -14.6 | -15.8% | 0.3
CCc1ccccc1NC(=O)N1CCCc2ccccc21 | 1.5% | -5.2 | 29.9% | 2.5
O=C(N/N=C\c1ccc(Cl)s1)C1COc2ccccc2O1 (stereo not given) | -13.6% | 8.0 | ? | -1.3
O=C(Cc1ccc2c(c1)OCO2)NN=Cc1ccc([N+](=O)[O-])o1 | nt | -102.4* | 16.4µM* | nt
COC(=O)N1CCC[C@@]2(CCN(c3ccncc3)C2)C1 | 5.8% | nt | nt | 0.0
Cn1c(=O)c2c(ncn2CC(=O)Nc2cccc(S(=O)(=O)Nc3ccccc3F)c2)n(C)c1=O | 56.2µM* | 24.4 | 10.0% | 0.8
COc1cccc(N2CCN(C3CC(=O)N(c4ccc(C)c(Cl)c4)C3=O)CC2)c1 (stereo not given) | 15.8% | -0.5 | 1.0% | 3.6
CCN(CC)C(=O)CSc1nnc2nnc3cc(Cl)ccc3n12 | 8.7% | -81.1* | ? | -5.6
